# Results reported in PubChem BioAssay (NCI).
# About 79,000 compounds went through this panel and 15% of them were active in at least one assay; those are over-represented in the sample as a whole. Values without a mark were called inactive. Calls of active or inactive are those of the source. No stated cut-off is given here; in the data, active means growth inhibition above about 70%; inactive means the rest.
# Experiments:
# [1] = NCI Yeast Anticancer Drug Screen. Data for the rad50 strain (AID 155);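 further: 0% = growth of vehicle-only cultures of the same strain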; conditions: S. cerevisiae rad50 strain growth inhibition, active compounds read high
# Procedure, shortened: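 Genetically altered yeast (DNA repair pathway); compound treatment; growth inhibition vs vehicle ctrl.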
# [2] = NCI Yeast Anticancer Drug Screen. Data for the mec2-1 strain (AID 157); conditions: S. cerevisiae mec2-1 strain, active compounds read high
# Procedure, shortened: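 Yeast mec2-1 mutant treated with compound. Readout: growth inhibition vs vehicle controls.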
# [3] = NCI Yeast Anticancer Drug Screen. Data for the sgs1 mgt1 strain (AID 161);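 further: 0% = growth of cultures given vehicle only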; conditions: S. cerevisiae sgs1 mgt1 strain, active compounds read high
# Procedure, shortened: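 Mutant yeast exposed to compound; growth scored against vehicle-only wells.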
# [4] = NCI Yeast Anticancer Drug Screen. Data for the cln2 rad14 strain (AID 165);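 further: 0% = growth equal to vehicle treated cultures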; conditions: S. cerevisiae cln2 rad14 strain, active compounds read high
# Procedure, shortened: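 cln2 rad14 yeast strain; compound exposure; growth inhibition read vs vehicle controls.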
# [5] = NCI Yeast Anticancer Drug Screen. Data for the bub3 strain (AID 167); conditions: S. cerevisiae bub3 mutant strain, active compounds read high
# Procedure, shortened: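 Yeast carrying a defined mutation is treated with each compound, and growth is compared with that of vehicle-exposed cells to give inhibition.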
# [6] = NCI Yeast Anticancer Drug Screen. Data for the mlh1 rad18 strain (AID 175); conditions: S. cerevisiae mlh1 rad18 strain growth inhibition, active compounds read high
# Procedure, shortened: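 Yeast w/ defined DNA-repair lesions; compound exposure; growth vs vehicle controls → % inhibition.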
# [7] = at 5.0 µM (retest, dose inferred, filed as 0.5)
# [8] = at 50.0 µM (retest, dose inferred, filed as 5.0)
SMILES,"growth inhibition [1, 7]","growth inhibition [1, 8]",growth inhibition ([1]; at 50.0 µM),"growth inhibition [2, 7]","growth inhibition [2, 8]",growth inhibition ([2]; at 50.0 µM),"growth inhibition [3, 7]","growth inhibition [3, 8]",growth inhibition ([3]; at 50.0 µM),"growth inhibition [4, 7]","growth inhibition [4, 8]",growth inhibition ([4]; at 50.0 µM),"growth inhibition [5, 7]","growth inhibition [5, 8]",growth inhibition ([5]; at 50.0 µM),"growth inhibition [6, 7]","growth inhibition [6, 8]",growth inhibition ([6]; at 50.0 µM)
O=C(CC1(O)CCCCC1)OC1CCCC1,-1%,0%,58.3%,-1%,-11%,-13.2%,1%,0%,5.85%,-14%,19%,62.8%,5%,-10%,-58.9%,7%,10%,6.2%
COc1cccc2c1C(=O)c1c(O)c3c(c(O)c1C2=O)C[C@@](O)(C(=O)CO)C[C@@H]3OC1CC(N(C)C)C(O)C(C)O1 (some centres undefined),94% (active),95% (active),90.1% (active),96% (active),97% (active),91.8% (active),97% (active),97% (active),91.2% (active),96% (active),95% (active),88.8% (active),95% (active),97% (active),89.3% (active),94% (active),94% (active),90.7% (active)
C=C1CC(C)(COc2ccc3c(C)c(Cl)c(=O)oc3c2)OC1=O (centres undefined),23%,95% (active),80% (active),2%,97% (active),68.8%,-2%,95% (active),81% (active),-15%,92% (active),76.8% (active),13%,94% (active),85.8% (active),8%,97% (active),58.6%
CN(C)CC1CCC/C(=C\c2ccc(Cl)c(Cl)c2)C1=O (centres undefined),19%,98% (active),69.3%,9%,98% (active),81.8% (active),-1%,97% (active),86.5% (active),7%,97% (active),86.5% (active),-22%,98% (active),86% (active),6%,97% (active),89.3% (active)
CCSc1nnc(CSc2nc(-c3ccccc3)c(-c3ccccc3)[nH]2)n1-c1ccccc1,35%,35%,79.1% (active),30%,30%,68.7%,32%,32%,76.7% (active),26%,26%,74.5% (active),25%,25%,63.9%,28%,28%,62.5%
O=C1c2ccccc2C(=O)c2c(Nc3cc4c5c(ccc6c7ccc8c9c(cc(Nc%10cccc%11c%10C(=O)c%10ccccc%10C%11=O)c(c3c56)c97)-c3ccccc3C8=O)C(=O)c3ccccc3-4)cccc21,1%,15%,16.9%,-5%,-3%,44%,2%,-3%,-1.9%,-6%,4%,40.8%,-11%,6%,3.1%,-13%,-4%,-4.35%
O=C(O)COc1cc(Br)cc(Br)c1-c1ccccc1,2%,36%,65.2%,14%,70% (active),59.5%,-10%,39%,71.2% (active),2%,56%,65%,-3%,46%,29.8%,22%,78% (active),67.7%
O=C(CC(O)(C(F)(F)F)C(F)(F)F)C(c1ccccc1)C(O)(C(F)(F)F)C(F)(F)F (centres undefined),6%,82% (active),71.8% (active),13%,79% (active),91.5% (active),-3%,86% (active),84.2% (active),13%,92% (active),90.5% (active),-14%,41%,83.2% (active),5%,93% (active),93.6% (active)
NC(=O)NCCCCC1NC(=S)N(c2ccccc2)C1=O (centres undefined),-5%,-4%,-3.85%,-8%,-16%,-3.45%,-7%,47%,29.8%,-3%,-3%,-4.9%,-9%,-7%,5.05%,-9%,-8%,-12.3%
O=[N+]([O-])c1cc(C(F)(F)F)cc([N+](=O)[O-])c1N1CCCC(n2cccc2)C1 (centres undefined),-11%,21%,34.6%,-6%,19%,45.8%,-4%,26%,58.3%,7%,28%,34.1%,-9%,55%,71.2% (active),1%,33%,47.9%
CC(C)(C)c1cc(C(=O)[O-])c([OH2+])c(C(C)(C)C)c1.CC(C)(C)c1cc(C(=O)[O-])c([OH2+])c(C(C)(C)C)c1.[Mn+2],22%,59%,99% (active),27%,60%,98.8% (active),21%,42%,98.5% (active),42%,78% (active),97% (active),21%,49%,97% (active),28%,71% (active),98.2% (active)
Cc1ccc(S(=O)(=O)OC(C=O)C(O)C(O)COC(c2ccccc2)(c2ccccc2)c2ccccc2)cc1 (centres undefined),98% (active),98% (active),87.8% (active),98% (active),98% (active),84.5% (active),95% (active),95% (active),86.4% (active),99% (active),99% (active),84.8% (active),98% (active),98% (active),88.5% (active),99% (active),99% (active),85.2% (active)
Nc1c(-c2ccc(Cl)cc2)[n+]([O-])c2ccccc2[n+]1[O-],-16%,4%,19.2%,-8%,-10%,13.2%,1%,-10%,34.4%,24%,11%,47.7%,-3%,11%,8.45%,15%,6%,37.2%
CCOP(=O)(OCC)/C(C#N)=C/c1coc2cc(C)cc(C)c2c1=O,19%,99% (active),86.7% (active),-7%,100% (active),91.9% (active),-10%,99% (active),78% (active),0%,99% (active),59%,-9%,98% (active),87.2% (active),26%,99% (active),82.2% (active)
C/C(=N\NC(=S)N1CCCC1)c1nc2ncccc2[nH]1,-20%,97% (active),85.9% (active),-3%,94% (active),84.8% (active),-2%,95% (active),83.2% (active),-38%,97% (active),81.7% (active),-40%,98% (active),87% (active),12%,97% (active),82% (active)
CCCCN(CCC(=O)O)c1ccc(/C=C\c2ccnc3ccccc23)cc1,8%,89% (active),94.2% (active),6%,89% (active),93.5% (active),21%,90% (active),95.6% (active),15%,82% (active),88.7% (active),-2%,68%,96.3% (active),0%,89% (active),93% (active)
COc1cc(C(c2cc3c(cc2OC(C)=O)OCO3)C(C)C(C)=O)cc(OC)c1OC (centres undefined),3%,84% (active),-8.35%,4%,66%,13.8%,5%,95% (active),0.1%,7%,49%,51.2%,1%,40%,-1.75%,1%,38%,29.1%
CC(=O)OC1CCC2(C)C(C1)C(OC(C)=O)CC1C3CCC(c4cccc(=O)o4)C3(C)CCC12 (centres undefined),2%,64%,85.1% (active),11%,84% (active),86.7% (active),17%,72% (active),84.8% (active),5%,76% (active),84.9% (active),-2%,79% (active),81.2% (active),-6%,66%,85% (active)
